Test results reported in PubChem BioAssay (NCI).
Compounds without any hit were thinned out: in the full panel of roughly 79,000, 15% have a hit. Values without a mark were called inactive. The source made the active and inactive calls. Rule as the data show it: active = growth inhibition above about 70%; inactive = the rest.

Key:
[1] = NCI Yeast Anticancer Drug Screen. Data for the rad50 strain (AID 155);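 also: 0% = growth of vehicle-only cultures of the same strain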; conditions: S. cerevisiae rad50 strain growth inhibition; at 50.0 µM; hits give high values
Summary of the method: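 Inhibition values express reduced yeast growth in compound-treated cultures relative to vehicle-treated controls.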

[2] = NCI Yeast Anticancer Drug Screen. Data for the mec2-1 strain (AID 157); conditions: S. cerevisiae mec2-1 strain, at 50.0 µM, hits give high values
Summary of the method: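 Compounds were applied to mec2-1 yeast cells. Their growth was then compared with that of vehicle-treated cultures to give growth inhibition.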

[3] = NCI Yeast Anticancer Drug Screen. Data for the sgs1 mgt1 strain (AID 161);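 also: 0% = growth of cultures given vehicle only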; conditions: S. cerevisiae sgs1 mgt1 strain, at 50.0 µM, hits give high values
Summary of the method: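 This yeast growth screen uses a strain with defined DNA-repair lesions; compound-treated growth is compared with vehicle-treated growth.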

[4] = NCI Yeast Anticancer Drug Screen. Data for the cln2 rad14 strain (AID 165);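 also: 0% = growth equal to vehicle treated cultures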; conditions: S. cerevisiae cln2 rad14 strain, at 50.0 µM, hits give high values
Summary of the method: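 Strain: cln2 rad14 yeast, altered in cell cycle control and DNA damage repair. Read-out: growth inhibition vs vehicle.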

[5] = NCI Yeast Anticancer Drug Screen. Data for the bub3 strain (AID 167); conditions: S. cerevisiae bub3 mutant strain, at 50.0 µM, hits give high values
Summary of the method: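 Steps: expose the mutant yeast strain to compound; grow alongside vehicle-treated cultures; measure growth; express inhibition against the vehicle cultures.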

[6] = NCI Yeast Anticancer Drug Screen. Data for the mlh1 rad18 strain (AID 175); conditions: S. cerevisiae mlh1 rad18 strain growth inhibition; at 50.0 µM; hits give high values
Summary of the method: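 A repair-deficient yeast strain is exposed to test compound, and growth is scored relative to vehicle-treated controls.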

Row | SMILES | growth inhibition [1] [%] | growth inhibition [2] [%] | growth inhibition [3] [%] | growth inhibition [4] [%] | growth inhibition [5] [%] | growth inhibition [6]
1 | O=[N+]([O-])c1ccc(N/N=C/C2CC=CCC2)c([N+](=O)[O-])c1 (configuration not stated) | 7 | -6.8 | -8.55 | -13.1 | -5.65 | 5.25%
2 | NC(=O)NCCSC1CCCCC1O (configuration not stated) | -23.1 | -35 | -28.4 | 3.1 | -64.5 | 6.45%
3 | COc1ccc(C(=O)O)cc1 | 12.3 | -19.8 | -32.7 | -41 | -2.9 | -4.25%
4 | NC(CO)C(O)c1ccc([N+](=O)[O-])cc1 (configuration not stated) | -14.6 | -33.2 | -3.3 | -7.25 | -12.2 | -13.7%
5 | COC(=O)C1CC(=O)N(CCCl)C1 (configuration not stated) | -5.65 | 5.6 | -23.9 | -18.1 | 11.7 | -10.8%
6 | O=C(O)CCC(=O)c1ccc2c3c1CCCC3CC2 (configuration not stated) | 52.8 | 51.5 | 48.5 | 29 | 17.2 | 70.7% (active)
7 | O=C(O)CCC(NC(=O)c1ccc(Nc2nc3ccc(C(F)(F)F)cc3nc2-c2ccccc2)cc1)C(=O)O (configuration not stated) | -11.5 | 11.9 | 4.75 | -8.75 | 1.25 | -0.05%
8 | NC(N)=NS(=O)(=O)c1ccc(NC(=O)c2cccn3c(=O)c4ccccc4nc23)cc1 | -6.9 | -2.5 | 30.3 | 11.7 | -9.4 | -20.9%
9 | O=C1c2ccccc2-c2nnc(-c3ccc(Cl)cc3)cc21 | -29.1 | -14.2 | -18.2 | -16.9 | -24.2 | -18.3%
10 | COc1ccccc1C(O)(c1ccccc1)C(O)(c1ccccc1)c1ccccc1OC (configuration not stated) | -20.1 | 2.65 | -20.2 | 15.6 | -5.65 | -4.2%
11 | O=C1O[C@@H](c2ccccc2)C[C@@H]1CN1CCOCC1 | 24.4 | 13.7 | 22.7 | 26.1 | 3.15 | 15.1%
12 | COC(=O)c1cn[nH]c1CC(N)=O | 35.9 | 11.5 | 25.1 | -17.1 | 12.3 | 19.9%
13 | Cc1ccccc1NC(=O)c1ccccc1 | 1.35 | 2.3 | -5.6 | -14.7 | 5.85 | 3.1%
14 | O=C(Nc1ccccc1Cl)OCCOc1ccccc1 | -3.7 | 10.1 | 11.3 | -19.1 | 17.2 | 14.7%
15 | NC(=O)c1ccncc1 | -5 | -7.3 | -13.1 | 5.35 | -1.05 | -6%
16 | CCOC(=S)SCCSC | 11.7 | 6.3 | -1.45 | 4.35 | -3.6 | 11.6%
17 | S=c1cn[nH]c2ccccc12 | 16 | 40.1 | 16.9 | 7.85 | 49.6 | 37.6%
18 | COC(=O)CCCC1(CCCC(=O)OC)CCCCCCCCC(CCCC(=O)OC)(CCCC(=O)OC)C(=O)C1=O | 21.8 | 36.9 | 37.2 | 45.5 | 35.8 | 47.6%
19 | C=CCCCCCCCCC(=O)NCc1cccnc1 | 24.4 | 9.15 | 29.6 | 20.1 | 6.8 | 64%
20 | COc1ccccc1OCC(COC(=O)Nc1ccccc1)OC(=O)Nc1ccccc1 (configuration not stated) | -44.2 | -27.2 | -30.4 | -0.6 | -17.6 | -17.8%
21 | COC(=O)C(=[N+]=[N-])C(=O)c1ccccc1 | 10.1 | 1.05 | -1.3 | 4.65 | -3.6 | 6.9%

Row | SMILES | growth inhibition [1] [%] | growth inhibition [2] [%] | growth inhibition [3] [%] | growth inhibition [4] [%] | growth inhibition [5] [%] | growth inhibition [6]
22 | O=C1CCCC2C1C1CCCC(=O)C21 (configuration not stated) | 6.95 | -7.45 | 3.1 | 0.9 | 3.15 | 20.2%
23 | O=C(O)C(CCl)(CCl)CCl | 19.4 | 1.3 | 1.05 | 17.6 | 13.8 | 15.2%
24 | CCC(C)(O)CCc1ccccc1 (configuration not stated) | -17.5 | -42.6 | -64.2 | 2.55 | -36.3 | -5%
25 | Cn1c(=O)c2c(nc(/N=C/c3ccncc3)n2C)n(C)c1=O | -3.35 | -5.95 | -5.9 | -75.7 | -16.8 | -2.85%
26 | N#Cc1c(N)[nH]c(=S)c(C#N)c1-c1ccccc1 | 45.9 | 35.5 | 47.4 | 33.5 | 31.4 | 35.1%
27 | Cc1ccc(Sc2cccc3c2C(=O)c2c(Sc4ccc(C)cc4)cccc2C3=O)cc1 | -18.9 | 9.05 | -24.5 | -12.4 | -2.7 | -11.3%
28 | O=C(Nc1ccccc1O)c1ccc(Cl)c(Cl)c1 | -7.6 | 32 | 33.2 | -23.2 | 49 | 36.2%
29 | c1ccc(B2Nc3ccccc3O2)cc1 | 18.1 | 7.05 | 5.3 | 18.4 | 43 | 39.5%
30 | COc1ccc2nc(NC(=O)C(=O)C(C)C(=O)c3ccc(Cl)cc3)sc2c1 (configuration not stated) | -10.1 | 4.85 | -8.65 | -5.9 | -2.55 | -0.25%
31 | CC/C=C(\C)C1(CC)C(=O)NC(=O)N=C1N (configuration not stated) | -1.35 | 3.55 | 5.9 | 4.55 | -2 | -11.9%
32 | CCN(CC)/[N+]([O-])=N/OC | -13.6 | -0.3 | 10.9 | 13.4 | 10.3 | 1.35%
33 | C/C(=N\NC(=S)N1CCC(C)CC1)c1nccnc1C | 6.1 | 7.85 | 11.4 | 28.1 | 8.95 | 17.7%
34 | CC(=O)Oc1ccc2ccccc2c1CS(=O)(=O)O | 5.6 | 6.05 | 10.9 | 4.35 | 3.35 | 10.4%
35 | CC(=O)Nc1ccc(C(=O)N2N=C(C)/C(=C/c3cccc([N+](=O)[O-])c3)C2=O)cc1 | -9.8 | -17.6 | -47.5 | 2.55 | -21.9 | -32.2%
36 | CCOC(=O)c1cnc2ccccc2c1OCC | -5.45 | -12.2 | -6.5 | -43.9 | 2.55 | 0.55%
37 | Nc1nc2c(N)cc(C(F)(F)F)cc2nc1-c1ccccc1 | -38.2 | -17.2 | -1.9 | 7.95 | -6.25 | -12.4%
38 | CCOc1c(N=Nc2ccc([N+](=O)[O-])cc2)c(C)nn1C(N)=S | -8 | 8.05 | 15.3 | -27.4 | 13.1 | 15.9%
39 | CCCS(=O)(=O)N1CC(C)OC(C)C1 (configuration not stated) | 2.35 | -16.9 | 3.5 | -7.1 | -10.7 | 3.2%
40 | COc1ccc(OC)c(NC(=O)C(=O)C(C(=O)c2ccccc2F)C2OC(=O)c3ccccc32)c1 (configuration not stated) | -15.6 | -20.2 | -27.9 | -15.8 | -60.2 | -41.2%
41 | Cc1nc2cc(N)c(F)cc2[nH]1 | -14.6 | -6.95 | 21.4 | 12.8 | 16.4 | -0.1%
42 | N#C/C(=N\NC(=O)c1ccccc1)c1ccccc1 | 5.65 | 4.9 | -3.7 | -32.5 | -8.3 | 3.5%
